Measurements as given in PubChem BioAssay (Tox21).
Records with an inconclusive call do not appear. Calls of active or inactive are those of the source. Unless noted, the call rests on the fitted dose curve; in most records, active means well fitted curve in the direction sought with a large enough effect in the repeat runs; inconclusive means weak or mixed curves; inactive means no such curve, though single readings can be large; an effect the other way counts as inactive or inconclusive.

How the values were obtained:
[1] = qHTS assay to identify small molecule agonists of the hypoxia (HIF-1) signaling pathway - cell viability counter screen (AID 1224844; calls by dose curve; further: nearly all actives have a fitted effect of over 50% in size)
Procedure, shortened: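 Cytotoxicity was measured in parallel with the HRE-driven beta-lactamase readout: after 17 hrs of compound exposure at 37C, HRE-bla ME-180 cells received CellTiter-Glo and luminescence was recorded 30 min later.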

[2] = qHTS assay to identify small molecule agonists of H2AX (AID 1224845; active means well fitted activation curve with a large enough effect in the signal ratio in the repeat runs, not every such curve was filed as active; the % refers to the signal ratio)
Procedure, shortened: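 Wild-type CHO-K1 cells plated overnight, then exposed 3 hr at 37C to compounds at 15 concentrations (0.76% DMSO). Lysed, then HTRF anti-pH2AX(S139)-cryptate/anti-H2AX-d2 detection after 24 hr at room temperature; emissions 665 and 620 nm.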

[3] = qHTS assay to identify small molecule agonists of the hypoxia (HIF-1) signaling pathway (AID 1224846; active means well fitted activation curve with a large enough effect in the signal ratio in the repeat runs, not every such curve was filed as active; the % refers to the signal ratio)
Procedure, shortened: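 Compounds from the Tox21 10K library, dissolved in DMSO, are tested for induction of a hypoxia response element–controlled beta-lactamase reporter in ME-180 cells. Exposure lasts 17 hrs at 37C after a 5 hr settling period, followed by CCF4-AM FRET substrate.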

[4] = qHTS assay to identify small molecule agonists of H2AX - cell viability counter screen (AID 1224847; calls by dose curve; further: nearly all actives have a fitted effect of over 30% in size; further: potency means the concentration at half of the fitted maximal effect; on activity change, negative = cytotoxicity: top concentration of the series differs between compounds)
Procedure, shortened: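 CHO-K1 wt, 1000 cells/well, o/n 37C; cpds 15 conc, 3 h 37C, 0.76% DMSO; CellTiter-Glo, 30 min RT, luminescence.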

[5] = qHTS assay to identify small molecule antagonists of the estrogen related receptor (ERR) signaling pathway from Tox21 library (AID 1224848); further: nearly all actives have a fitted effect of over 50% in size; further: potency means the concentration at half of the fitted maximal effect
Procedure, shortened: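 Tox21 10K compounds in DMSO tested for ERR pathway antagonism in NTP's ERR cell line; 18 h, 37 C exposure; ONE-Glo luminescence.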

[6] = qHTS assay to identify small molecule agonists of the estrogen related receptor (ERR) signaling pathway from Tox21 library (AID 1224849; calls by dose curve; further: nearly all actives have a fitted effect of over 15% in size); conditions: ERR reporter cell line, ONE-Glo luciferase, 18 h; at 92.4 µM (top of the series) unless noted
Procedure, shortened: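 Cells carrying the ERR reporter were plated and allowed to settle for 6 h, exposed to library compounds for 18 h at 37 C, then lysed with ONE-Glo and luminescence measured.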

[7] = qHTS RealTime-Glo MT Cell Viability Assay in HepG2 cells - 24 hour (AID 1224867); further: nearly all actives have a fitted effect of over 50% in size
Procedure, shortened: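 HepG2 cells were seeded at 600 cells/well together with NanoLuc luciferase and a cell-permeant prosubstrate, preincubated 5 h at 37 C/5% CO2, then pin-dosed with compounds in DMSO. Nonlytic luminescence from viable cells was read at each time point.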

[8] = qHTS RealTime-Glo MT Cell Viability Assay in HEK293 cells - 32 hour (AID 1224868); further: top concentration of the series differs between compounds; nearly all actives have a fitted effect of over 50% in size
Procedure, shortened: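 HEK293 cells were seeded at 600 cells/well together with NanoLuc luciferase and cell-permeant prosubstrate, preincubated 5 h at 37 C/5% CO2, then given compound in DMSO by pintool. Luminescence from viable-cell prosubstrate reduction was read repeatedly over 40 h.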

[9] = A CellTox Green Cytotoxicity Assay to monitor cytotoxicity in HEK293 cells - 0 hour (AID 1224869); further: nearly all actives have a fitted effect of over 50% in size
Procedure, shortened: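 Cells (HEK293, 600/well) and dye reagent are dispensed together. After 5 h at 37 C, 23 nL compound is pinned in. Plates stay at 37 C for 40 h with fluorescence read at 0h, 8h, 16h, 24h, 32h and 40h.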

[10] = qHTS RealTime-Glo MT Cell Viability Assay in HepG2 cells - 40 hour (AID 1224870); further: nearly all actives have a fitted effect of over 50% in size
Procedure, shortened: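 HepG2 cells mixed with RealTime-Glo MT reagents (NanoLuc plus cell-permeant prosubstrate) were seeded at 600 cells/well, incubated 5 h at 37 C/5% CO2, then pinned with compounds in DMSO; nonlytic luminescence tracked viability during 40 h treatment.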
On the % scale 0 is the no-effect control and ±100 the full control effect.

C#CC1(O)CCCCC1
inactive: Potency [1] | Potency [2] | Potency [3] | Potency [4] | Potency [5] | activity change, positive = activation [6] 1.06% | Potency [7] | Potency [8] | Potency [9]

O=NN(CCO)CCO
inactive: Potency [1] | Potency [2] | Potency [3] | Potency [4] | Potency [5] | activity change, positive = activation [6] 1.69% | Potency [7] | Potency [8] | Potency [9] | Potency [10]

CCCCCON=O
inactive: Potency [1] | Potency [2] | Potency [3] | Potency [4] | Potency [5] | activity change, positive = activation [6] -5.1% | Potency [7] | Potency [8] | Potency [9] | Potency [10]

CC(C)=CC1C(C(=O)OC(C#N)c2cccc(Oc3ccccc3)c2)C1(C)C (configuration not stated)
inactive: Potency [1] | Potency [2] | Potency [3] | Potency [4] | Potency [5] | activity change, positive = activation [6] -9.74% | Potency [7] | Potency [8] | Potency [9] | Potency [10]

Oc1ccc(Cl)c(Cl)c1
active: Potency [4] 49.7 µM
inactive: Potency [1] | Potency [2] | Potency [3] | Potency [5] | activity change, positive = activation [6] -11.7% | Potency [7] | Potency [9]

COC(=O)C(C)N(C(=O)c1ccco1)c1c(C)cccc1C (configuration not stated)
inactive: Potency [1] | Potency [2] | Potency [3] | Potency [4] | Potency [5] | activity change, positive = activation [6] -15.8% | Potency [7] | Potency [8] | Potency [9]

O=Cc1ccccc1
inactive: Potency [1] | Potency [2] | Potency [3] | Potency [4] | Potency [5] | activity change, positive = activation [6] 7.55% | Potency [7] | Potency [8] | Potency [9] | Potency [10]

ClCBr
inactive: Potency [1] | Potency [2] | Potency [3] | Potency [4] | Potency [5] | activity change, positive = activation [6] 5.96% | Potency [7] | Potency [8] | Potency [9]

CC(C)(C)c1ccc(OP(=O)(Oc2ccccc2)Oc2ccccc2)cc1
active: Potency [5] 61.5 µM
inactive: Potency [1] | Potency [2] | Potency [3] | Potency [4] | activity change, positive = activation [6] -31.3% | Potency [7] | Potency [10]

CNC(=O)O/N=C(\C)C(C)S(C)(=O)=O (configuration not stated)
inactive: Potency [1] | Potency [2] | Potency [3] | Potency [4] | Potency [5] | activity change, positive = activation [6] 7.13% [at 872 µM] | Potency [7] | Potency [8] | Potency [10]

CSSC
inactive: Potency [1] | Potency [2] | Potency [3] | Potency [4] | Potency [5] | activity change, positive = activation [6] -6.7% | Potency [7] | Potency [9] | Potency [10]

ClC1(Cl)C2(Cl)C3(Cl)C4(Cl)C(Cl)(Cl)C5(Cl)C3(Cl)C1(Cl)C5(Cl)C24Cl (configuration not stated)
inactive: Potency [1] | Potency [2] | Potency [3] | Potency [4] | Potency [5] | activity change, positive = activation [6] 2.52% | Potency [7] | Potency [8] | Potency [9] | Potency [10]

CC(C)NCC(O)c1ccccc1Cl (configuration not stated)
inactive: Potency [1] | Potency [2] | Potency [3] | Potency [4] | Potency [5] | activity change, positive = activation [6] 0.518% [at 42.5 µM] | Potency [7] | Potency [8] | Potency [9] | Potency [10]

Nc1cc(Cl)ccc1Cl
inactive: Potency [1] | Potency [2] | Potency [3] | Potency [4] | Potency [5] | activity change, positive = activation [6] -0.0267% | Potency [7] | Potency [8] | Potency [9] | Potency [10]

COc1cnc(OC)n2nc(NS(=O)(=O)c3c(OCC(F)F)cccc3C(F)(F)F)nc12
inactive: Potency [1] | Potency [2] | Potency [3] | Potency [4] | Potency [5] | activity change, positive = activation [6] 0.129% | Potency [7] | Potency [8] | Potency [9]

O=c1[nH]c2cc(Cl)ccc2n1C1CCNCC1
inactive: Potency [1] | Potency [2] | Potency [3] | Potency [4] | Potency [5] | activity change, positive = activation [6] 0.0547% [at 42.5 µM] | Potency [7] | Potency [8] | Potency [9] | Potency [10]

O=C(Cl)c1ccccc1F
inactive: Potency [1] | Potency [2] | Potency [3] | Potency [4] | Potency [7] | Potency [8]

OCC(Br)CBr (configuration not stated)
inactive: Potency [1] | Potency [2] | Potency [3] | Potency [4] | Potency [7] | Potency [8] | Potency [9]

CCCN
inactive: Potency [1] | Potency [2] | Potency [3] | Potency [4] | Potency [7] | Potency [8] | Potency [9]

Nc1c(Cl)c(Cl)c(Cl)c(Cl)c1Cl
inactive: Potency [1] | Potency [2] | Potency [3] | Potency [4] | Potency [7] | Potency [8] | Potency [9]

O=C(O)CCCCCCNC1c2ccccc2CCc2ccccc21
inactive: Potency [1] | Potency [2] | Potency [3] | Potency [4] | Potency [7] | Potency [8] | Potency [9] | Potency [10]

CCC1(CC)C(=O)N=C(O)NC1=O
inactive: Potency [1] | Potency [2] | Potency [3] | Potency [4] | Potency [7] | Potency [8] | Potency [9] | Potency [10]

NC(=O)C(Cl)Cl
inactive: Potency [1] | Potency [2] | Potency [3] | Potency [4] | Potency [7] | Potency [8] | Potency [9] | Potency [10]

CC(=O)[O-].CC(=O)[O-].CC(=O)[O-].[Sb+3]
inactive: activity change, negative = cytotoxicity [1] -10.5% [at 2.72 µM] | activation (H2AX phosphorylation) [2] 1.32% [at 5.45 µM] | activation [3] -0.789% [at 2.67 µM] | activity change, negative = cytotoxicity [4] -1.46% [at 5.43 µM] | activity change, negative = cytotoxicity [7] -0.623% [at 2.72 µM] | activity change, negative = cytotoxic [8] 7.03% [at 2.72 µM] | cytotoxicity [9] -0.412% [at 2.72 µM]

COc1ccc2[nH]cc(CCN(C(C)C)C(C)C)c2c1
inactive: Potency [1] | Potency [2] | Potency [3] | Potency [4] | Potency [7] | Potency [8] | Potency [9]

CC(Cc1ccccc1)N(C)Cc1ccco1 (configuration not stated)
inactive: Potency [1] | Potency [2] | Potency [3] | Potency [4] | Potency [7] | Potency [8] | Potency [9]
